Screening results (PubChem)
Hits are enriched below; roughly 2.2% of the tested compounds scored in any of these assays.
ABCB6 inh MLPCN: ABCB6 transporter inhibitors, primary screen, K562-ABCB6 cells, flow cytometry, MLPCN library. ATP-binding cassette sub-family B member 6 (Homo sapiens), Q9NP58. K562-ABCB6 porphyrin accumulation, 1 h; stronger effect = lower value. fluorescence ratio to DMSO, % at 10 µM. 0.19% of 360,000 active;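 active = fluorescence ratio to DMSO below 75%, the collection mean minus 3 SD; inconclusive = too few cells collected in the well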;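 also: signal is porphyrin accumulated inside mitochondria; lower ratio means ABCB6 inhibition with less porphyrin fluorescence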
Target sequence (Q9NP58 whole entry, looked up): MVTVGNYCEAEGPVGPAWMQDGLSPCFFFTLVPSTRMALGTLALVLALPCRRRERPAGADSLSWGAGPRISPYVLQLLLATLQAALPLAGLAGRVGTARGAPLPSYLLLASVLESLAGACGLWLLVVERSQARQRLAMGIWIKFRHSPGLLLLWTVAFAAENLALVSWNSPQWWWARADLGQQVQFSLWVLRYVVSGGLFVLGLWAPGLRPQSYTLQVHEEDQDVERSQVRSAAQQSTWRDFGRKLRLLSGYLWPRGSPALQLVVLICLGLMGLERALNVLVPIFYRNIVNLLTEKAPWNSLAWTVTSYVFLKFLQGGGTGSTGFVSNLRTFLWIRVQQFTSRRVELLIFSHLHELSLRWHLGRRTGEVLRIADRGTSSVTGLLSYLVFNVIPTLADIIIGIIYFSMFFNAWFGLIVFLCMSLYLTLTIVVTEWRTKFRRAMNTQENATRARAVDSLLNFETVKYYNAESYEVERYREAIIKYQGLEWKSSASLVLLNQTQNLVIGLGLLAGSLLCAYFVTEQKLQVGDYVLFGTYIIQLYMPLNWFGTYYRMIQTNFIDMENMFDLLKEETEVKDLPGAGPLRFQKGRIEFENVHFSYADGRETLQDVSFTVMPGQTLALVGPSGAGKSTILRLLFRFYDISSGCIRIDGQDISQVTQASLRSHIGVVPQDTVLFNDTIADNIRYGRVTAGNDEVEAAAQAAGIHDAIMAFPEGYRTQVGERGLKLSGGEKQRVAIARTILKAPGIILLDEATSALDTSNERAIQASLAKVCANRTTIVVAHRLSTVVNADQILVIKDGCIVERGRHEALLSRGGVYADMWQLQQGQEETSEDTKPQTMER
hiPSC survival: enhancers of single-cell hiPSC survival, primary screen, ATPlite luminescence | 100% = ROCK inhibitor wells, 0% = DMSO | survival enhancement, % at 20 µM | 0.044% of 360,000 active | AID 602274, 2012; in the data active = survival enhancement above about 18%;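 also: cells exposed to compounds for 16 hours before the ATP read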
Myeloid diff 2: induction of myeloid progenitor differentiation, primary screen, cell-based, flow cytometry, MLPCN library; ER-HoxA9 myeloid progenitors, lysozyme-GFP differentiation; calls only at 10 µM; 1% of 360,000 active;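 active = normalized GFP-positive differentiation at or above the plate's own cutoff, the solvent-only control mean plus 3 SD; inconclusive = no clear call, values can overlap the other calls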;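 also: cells exposed to compound for four days before flow analysis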
beta cell repl: inducers of MIN6 beta-cell proliferation, primary screen, ATP luminescence, uHTS. proliferation, % at 10 µM. AID 2380, 2010. 0.29% of 330,000 active. MIN6 cells proliferation, ATPlite luminescence, 48 h; cells starved in 0.2% serum; 100% = growth in 10% serum;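 active = compounds whose signal lies at least 3.5 SD above the mean of all wells on their plate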
H9c2 protect: cardioprotection against H2O2-induced cell death, primary screen, uHTS, H9c2 cells, ATPLite luminescence. H9c2 cardiomyocytes, H2O2 injury protection, 2 h. protection from H2O2 cell death, % at 20 µM. 0.63% of 360,000 active. AID 588492, 2011;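 active = compounds giving at least 50% protection of heart cells from peroxide-induced death in the single-dose screen, raw or plate-pattern-corrected value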
Large screens that a line does not name were inactive.

O=C(CC(SCCO)c1ccc2c(c1)OCO2)c1ccco1 (centres undefined)	none
COc1ccc(-c2cn3cc(C(F)(F)F)cc(Cl)c3n2)cc1	Myeloid diff 2 active
O=C1/C(=C/c2ccc(O)c(O)c2)Oc2cc(O)ccc21	none
CC(=O)Oc1ccc(C(=O)OCC(=O)c2c(N)n(C)c(=O)n(C)c2=O)cc1OC(C)=O	H9c2 protect 65
CC(=O)c1ccc(Nc2nc(=O)c3cccnc3s2)cc1	none
Cn1cc([C@]2(O)C(=O)Nc3cccc(Cl)c32)c2ccccc21	none (no result: ABCB6 inh MLPCN, hiPSC survival, beta cell repl, H9c2 protect)
Cc1cc(C)cc(N(C(=O)c2csnn2)C(C(=O)NC2CCCCC2)c2cccnc2)c1 (centres undefined)	none
CCOC(=O)Cn1c(=O)c(-c2ccccc2N)nc2ccccc21	none
COc1ccc(N2C(=O)/C(=C/c3ccc([N+](=O)[O-])cc3)C=C2c2ccccc2)cc1	Myeloid diff 2 active
CC(=O)Nc1cccc(/C(C)=N/NC(=O)c2cccs2)c1	H9c2 protect 59
COc1cccc2c(C)nc(Nc3nc(CSc4nnc(C)s4)cc(=O)[nH]3)nc12	Myeloid diff 2 active
CCC(C)c1ccccc1NC(=O)COC(=O)c1ccc2[nH]c3c(c2c1)CCCC3 (centres undefined)	Myeloid diff 2 active
O=C1CCCC2=C1C(c1ccc(O)c(Br)c1)C1=C(CCCC1=O)N2c1ccccc1	Myeloid diff 2 active
COc1ccccc1NS(=O)(=O)c1ccc(O)c(C(=O)OCC(=O)N2c3ccccc3CC2C)c1 (centres undefined)	Myeloid diff 2 active
O=C1/C(=C\c2cccnc2)SC(=S)N1c1ccc(F)cc1	Myeloid diff 2 active
COc1ccc(C)cc1S(=O)(=O)N(CC(=O)NCc1ccc(Cl)cc1)Cc1ccccc1	Myeloid diff 2 active
CCCC(=O)NC(=S)Nc1ccccc1N1CCOCC1	none
Cc1ccc(NC(=O)c2oc3ccc(S(=O)(=O)N4CCOCC4)cc3c2C)cc1C	none
Cc1ccc2nc(SCC(=O)Nc3ccccc3N3CCOCC3)c(C#N)cc2c1	Myeloid diff 2 inconclusive
Cc1cccc(N/C=C/C(=O)c2ccc(Cl)cc2)c1	none
N#CCC(=O)Nc1ccc(C(=O)OCc2ccccc2Oc2ccccc2)cc1	Myeloid diff 2 active
O=C(CSc1nnc(Cc2cccs2)n1CCc1ccccc1)N1CCCc2ccccc21	H9c2 protect 66.7
O=C1N(c2ccccc2)c2ccccc2C1(Cc1ccncc1)Cc1ccncc1	none
O=C(c1cc2nc(-c3ccccc3)cc(-c3ccccc3)n2n1)N1CCN(C(=O)c2ccco2)CC1	H9c2 protect 104.1
Cc1ccc(C(=O)C[n+]2cccc3cc(C)ccc32)cc1	Myeloid diff 2 active
O=C(Cn1cnc2sc(-c3ccccc3)cc2c1=O)NCCc1ccccc1	none
COc1ccc(C(=O)Nc2cccc(NC(C)=O)c2)cc1	none (no result: beta cell repl)
CCCn1c(SCC(=O)N2c3ccccc3Sc3ccccc32)nc2c1c(=O)n(C)c(=O)n2C	none
Cc1cc(NC(=O)COC(=O)COc2ccc3c4c(c(=O)oc3c2)CCC4)no1	H9c2 protect 53
CCCNC(=O)c1ccc(N2CCC3(CC2)CC(c2ccccc2)=NO3)c(NC(=O)c2ccco2)c1	H9c2 protect 90 (no result: Myeloid diff 2)
CCCCN=C(NNc1ccc(Br)cc1)C(=O)OCC	none
NC(=O)c1cccc(Nc2nc(C(N)CCc3ccccc3)cs2)n1 (centres undefined)	H9c2 protect 76.6 (no result: beta cell repl)
COc1ccc(Cl)cc1NC(=O)CN(C)C(=O)Cn1cnnn1	none
Cn1nc(C(=O)Nc2nc(-c3ccccn3)cs2)c2ccccc2c1=O	Myeloid diff 2 inconclusive, H9c2 protect 55
Cc1ccc(C(=O)N[C@H](C(=O)Nc2sccc2C(N)=O)C(C)C)cc1	Myeloid diff 2 active
CN(C1=C(NC(=O)c2ccccc2)C(=O)c2ccccc2C1=O)C1CCS(=O)(=O)C1 (centres undefined)	Myeloid diff 2 inconclusive
CCCn1nc(C(=O)OCC(=O)Nc2ccc(C(N)=O)cc2)c2ccccc2c1=O	none
Nc1ccccc1NC1CCCCC1	Myeloid diff 2 active (no result: beta cell repl)
CCOC(=O)c1ccc(-c2ccc(C3Nc4ccccc4C(=O)N3O)o2)cc1 (centres undefined)	H9c2 protect 59.3
CCN(CC(=O)Nc1c(F)cccc1F)C(=O)CC1CCCC1	none
Fc1ccc(-n2cc(-c3ccccc3)c3c(=S)nc[nH]c32)cc1	H9c2 protect 85
CCCCc1nc2sc3c(SCC(=O)NCc4ccco4)ncnc3c2c2c1CCC2	none
CSc1nsc(N/N=C/c2ccc3c(c2)OCO3)c1C#N	none
Cc1ccc(C(=O)c2no[n+]([O-])c2C(=O)c2ccc(C)cc2)cc1	ABCB6 inh MLPCN 67.0
Cc1cccn2c(=O)c3cc(C#N)c(=NC(=O)c4cccs4)n(CCCOC(C)C)c3nc12	H9c2 protect 57
Cc1ccc(C(=O)COC(=O)C2C3C=CC(C3)C2C(=O)OCC(=O)c2ccc(C)c(C)c2)cc1C (centres undefined)	none
COc1ccc(-n2ccnc(SCC(=O)NC3CCCC3)c2=O)cc1OC	none
C/C(=N\NC(=O)CSCc1ccccc1Cl)c1cc(O)ccc1O	H9c2 protect 51
COc1ccc(C(=O)NCC(=O)OCCCOC(=O)CNC(=O)c2ccc(OC)c(OC)c2)cc1OC	none
COc1cccc(-c2nnc3sc(-c4cccs4)nn23)c1	none
CC1CCN(S(=O)(=O)c2ccc(Cl)s2)CC1	none
CC1Cc2ccccc2N1C(=S)NC(=O)c1ccc(Cl)cc1Cl (centres undefined)	none
NS(=O)(=O)c1ccc(NC(=O)COc2ccc(Cl)cc2)cc1	none
Cc1ccc(C2CC(c3cccs3)=NN2C(=O)CSc2nc(=O)n3cc(C)ccc3n2)cc1 (centres undefined)	ABCB6 inh MLPCN inconclusive, Myeloid diff 2 active
COc1ccc([C@H]2CC(=O)C=C(c3cc(Br)ccc3OC)C2)cc1	Myeloid diff 2 active
CC1NC(C)c2c(ccc3ccccc23)O1 (centres undefined)	none (no result: beta cell repl)
C=CCn1c(C)c(C(C)=O)c(N2CCCC2)nc1=S	none
CC(C)c1ccc2[nH]c3nc(SCC(=O)NC4CC4)nnc3c2c1	Myeloid diff 2 active
CCOc1ccccc1-c1c2cc(O)c(=O)cc-2oc2cc(O)c(O)cc12	H9c2 protect 60 (no result: beta cell repl)
CCc1cc[n+](-c2nc([O-])sc2C=O)cc1	none
CNC(=O)c1c(O)c2cccc3c2n(c1=O)CC3	none
